Assay results reported in a collection of fitness landscapes (doi:10.1126/science.1257360).
Over roughly 140,000 sequences, “enrichment ratio after two sorts for PhoP signalling” has its median near 0; the highest 2% begin near 11. Only a selection was taken, and the highest values are over-represented in it overall.

B1: PhoQ; a variant is named by its letters at X, in order, P23837 (parent)
chain: MKKLLRLFFPLSLRVRFLLATAAVVLVLSLAYGMVALIGYSVSFDKTTFRLLRGESNLFYTLAKWENNKLHVELPENIDKQSPTMTLIYDENGQLLWAQRDVPWLMKMIQPDWLKSNGFHEIEADVNDTSLLLSGDHSIQQQLQEVREDDDDAEMTHSVAVNVYPATSRMPKLTIVVVDTIPVELKSSYMVWSWFIYVLSANLLLVIPLLWVAAWWSLRPIEALAKEVRELEEHNRELLNPATTRELTSLVRNLNRLLKSERERYDKYRTTLTDLTHSLKTPLXXLQXXLRSLRSEKMSVSDAEPVMLEQISRISQQIGYYLHRASMRGGTLLSRELHPVAPLLDNLTSALNKVYQRKGVNISLDISPEISFVGEQNDFVEVMGNVLDNACKYCLEFVEISARQTDEHLYIVVEDDGPGIPLSKREVIFDRGQRVDTLRPGQGVGLAVAREITEQYEGKIVAGESMLGGARMEVIFGRQHSAPKDE

Variants of: B1
Test: enrichment ratio after two sorts for PhoP signalling (ratio (wild type AVST 3.29)); higher = more functional
Conditions: with PhoP (E. coli)

Variant	enrichment ratio
REDA	≤ 0.25
PAGC	≤ 0.25
YDLP	≤ 0.25
IRNP	≤ 0.25
DPYV	2.59
EAKL	≤ 0.25
YSWM	≤ 0.25
YEGM	≤ 0.25
VTTM	16.4
KCMM	≤ 0.25
YERM	≤ 0.25
SLMM	5.51
NRMM	≤ 0.25
SCMM	14.4
YEMM	16.1
VTGM	≤ 0.25
YSMM	14.3
VTTS	≤ 0.25
RADI	≤ 0.25
MQSS	≤ 0.25
NLSW	≤ 0.25
FRTV	≤ 0.25
NQTP	≤ 0.25
GFHH	≤ 0.25

Variant	enrichment ratio
SQRD	≤ 0.25
VHHE	≤ 0.25
VTPM	≤ 0.25
YEMW	≤ 0.25
YEMV	2.64
YEMS	14.7
GYMM	0.253
TYMM	2.16
GTMM	5.34
VYMM	≤ 0.25
VTMM	12.1
GQMM	11.4
VCMM	2.29
TCMM	11.8
ILAT	0.361
HVDN	≤ 0.25
TLEY	≤ 0.25
KMTV	≤ 0.25
FPHD	≤ 0.25
WHGQ	≤ 0.25
SKMG	3.1
QTMM	≤ 0.25
NSMM	1.7
FFMM	≤ 0.25

Variant	enrichment ratio
SKMM	24.1
KSMM	≤ 0.25
TSMM	21.5
FCMM	8.52
MCMM	11.9
MDMM	≤ 0.25
QGMM	31.6
QLQK	≤ 0.25
TKIP	≤ 0.25
ELAY	≤ 0.25
NETK	≤ 0.25
MVNN	≤ 0.25
RGIV	≤ 0.25
SFSE	≤ 0.25
ETYT	≤ 0.25
MTEV	≤ 0.25
VHMG	≤ 0.25
LSMM	12.4
LNMM	1.77
FGMM	18.1
LWMM	≤ 0.25
NNMM	17.4
FGGM	≤ 0.25
FGWM	≤ 0.25

Variant	enrichment ratio
NNRM	≤ 0.25
LSWM	2.98
DRPI	≤ 0.25
ETGL	≤ 0.25
YNMN	≤ 0.25
ICFY	≤ 0.25
DNHD	≤ 0.25
PFKT	≤ 0.25
QPNP	≤ 0.25
PFSV	≤ 0.25
NIRV	≤ 0.25
LLCQ	≤ 0.25
ALCQ	13.8
ALQP	≤ 0.25
ALVE	≤ 0.25
ALCE	16.1
ALCI	9.33
FDQC	≤ 0.25
HRRK	≤ 0.25
GSPQ	≤ 0.25
WQFG	≤ 0.25
QKFG	≤ 0.25
QEFG	30.8
QRFG	≤ 0.25

Variant	enrichment ratio
QQFG	20.2
QQFA	≤ 0.25
YSKV	≤ 0.25
PITH	≤ 0.25
YICL	3.21
ADAL	≤ 0.25
AEEV	2.19
AAAL	4.97
AEAV	15.8
AEAT	47.1
AEFT	6.27
AEYT	2.16
AEYV	≤ 0.25
AEVT	15.3
AENT	10.7
AEAL	18.2
AELT	6.58
FMVL	≤ 0.25
SFSW	≤ 0.25
TSQR	≤ 0.25
MHEF	≤ 0.25
INEK	≤ 0.25
HTRD	≤ 0.25
IMKH	≤ 0.25

Variant	enrichment ratio
GQND	≤ 0.25
FWMY	≤ 0.25
RETL	≤ 0.25
VEGG	≤ 0.25
ECSV	≤ 0.25
IAKM	≤ 0.25
AQST	5.3
AEQP	≤ 0.25
AEST	18.4
AQQY	≤ 0.25
AEIY	14.8
AEAM	5.95
AEAG	7.71
ADIY	≤ 0.25
AEAS	21.3
AEQY	17.1
ANIY	0.312
ARST	≤ 0.25
MKWE	≤ 0.25
PDNP	≤ 0.25
PQPV	≤ 0.25
INLG	2.36
DREC	≤ 0.25
VNMC	1.44

Variant	enrichment ratio
AEIN	1.09
AEWT	22.1
AEDY	≤ 0.25
AEAY	39.2
AERY	≤ 0.25
AEYM	3.72
AIWT	≤ 0.25
AEKA	≤ 0.25
AEYI	3.12
AEAI	14.2
AEAW	≤ 0.25
AEAN	28.2
ITKR	≤ 0.25
SVFT	≤ 0.25
VISK	≤ 0.25
LWWA	≤ 0.25
NMII	≤ 0.25
TPVN	≤ 0.25
FWRY	≤ 0.25
SCFG	≤ 0.25
ITNE	≤ 0.25
TRFM	≤ 0.25
GRSR	≤ 0.25
PKLW	≤ 0.25

Variant	enrichment ratio
ECFL	≤ 0.25
NQDT	≤ 0.25
AEYY	≤ 0.25
AEAA	12.1
AEGY	43.4
AEYQ	≤ 0.25
AEAD	≤ 0.25
AENY	5.26
SGEP	≤ 0.25
INCT	≤ 0.25
NFHN	≤ 0.25
NMVN	≤ 0.25
DKLH	≤ 0.25
PNLH	≤ 0.25
ANTA	19.3
ANTH	6.44
ANTS	21.1
ANTD	≤ 0.25
ANNK	0.253
ANTK	≤ 0.25
ANTG	1.58
ANFC	≤ 0.25
ANTE	≤ 0.25
ANTC	63

Variant	enrichment ratio
ANTR	≤ 0.25
ANTI	11.4
MYDG	≤ 0.25
PVQS	≤ 0.25
RRVW	≤ 0.25
HRAN	≤ 0.25
KEHR	≤ 0.25
SANM	9.22
NAVG	≤ 0.25
EVLL	≤ 0.25
KQMR	≤ 0.25
SEIQ	22.9
MMIQ	≤ 0.25
YTIQ	≤ 0.25
KYIQ	≤ 0.25
SEFQ	6.8
MDIQ	0.654
SEIE	≤ 0.25
STIQ	14
MEIQ	19.4
EGNN	≤ 0.25
NRRY	≤ 0.25
THCI	7.06
ANVR	≤ 0.25

Variant	enrichment ratio
HNSH	≤ 0.25
HYAD	≤ 0.25
LNEM	≤ 0.25
KKNT	≤ 0.25
SELN	8.08
GMCN	13.6
FNCN	≤ 0.25
GMLN	0.729
TECN	60.8
SNCN	7.42
KECN	≤ 0.25
FECN	13
SECN	23.5
GTCN	3.53
FQCN	≤ 0.25
FCCN	≤ 0.25
KSEA	≤ 0.25
VGRD	≤ 0.25
RFAS	≤ 0.25
LNVE	≤ 0.25
GWCA	≤ 0.25
ACRC	≤ 0.25
RCNS	≤ 0.25
FSFI	0.694

Variant	enrichment ratio
IGKY	≤ 0.25
SSNS	0.835
MECN	12.6
FEWI	≤ 0.25
VECN	≤ 0.25
TCCN	17.6
FELN	13.7
QECN	9.04
DCCN	≤ 0.25
FELA	2.53
NECN	≤ 0.25
MPYN	≤ 0.25
DKHY	≤ 0.25
CHTM	≤ 0.25
NPDP	≤ 0.25
DDIR	≤ 0.25
QAWM	10.8
QAWI	≤ 0.25
QAWS	18.4
NAWL	≤ 0.25
KAWL	≤ 0.25
QAWL	19.9
NGDG	≤ 0.25
NCII	≤ 0.25

Variant	enrichment ratio
YKNN	≤ 0.25
GHVH	≤ 0.25
HGGE	≤ 0.25
LYYP	≤ 0.25
LFEG	≤ 0.25
SESY	25.4
GESY	12.8
GEEY	≤ 0.25
TESY	23.2
KQSY	≤ 0.25
QESY	≤ 0.25
STSY	11.6
SQSY	8.96
NESY	≤ 0.25
SRSY	≤ 0.25
GVSY	≤ 0.25
YTSY	≤ 0.25
HTRW	≤ 0.25
TYTW	≤ 0.25
RVSE	≤ 0.25
PWWY	≤ 0.25
GELC	8.26
IGYI	≤ 0.25
YYAS	≤ 0.25

Variant	enrichment ratio
NMSY	≤ 0.25
KYSY	≤ 0.25
SPSY	≤ 0.25
MESY	14.8
SNSY	12.8
MMSY	2.46
MKSY	≤ 0.25
SMSY	11.4
SDSY	≤ 0.25
HYIP	≤ 0.25
DCSH	≤ 0.25
TYML	0.784
YTML	5.16
FCML	21.1
KCML	≤ 0.25
FTML	12
TCML	16.7
YCNL	≤ 0.25
VCML	10
FPML	≤ 0.25
YCML	12.7
QPML	≤ 0.25
YYML	≤ 0.25
